Source: PubChem BioAssay
A selection: hits, their analogues and other compounds. The true share with any hit is near 19%.
TDP1 inh: TDP1 (human) enzyme inhibition. Q9NUW8. recombinant TDP1, AlphaScreen DNA substrate cleavage. Potency, µM (series often up to 130 µM), inactives show top-dose activity change, negative = inhibition, most hits filed as inhibitors. 350,000 tested, 0.28% active; note: nearly all actives have a fitted effect of over 40% in size
Target sequence (Q9NUW8 whole entry, looked up): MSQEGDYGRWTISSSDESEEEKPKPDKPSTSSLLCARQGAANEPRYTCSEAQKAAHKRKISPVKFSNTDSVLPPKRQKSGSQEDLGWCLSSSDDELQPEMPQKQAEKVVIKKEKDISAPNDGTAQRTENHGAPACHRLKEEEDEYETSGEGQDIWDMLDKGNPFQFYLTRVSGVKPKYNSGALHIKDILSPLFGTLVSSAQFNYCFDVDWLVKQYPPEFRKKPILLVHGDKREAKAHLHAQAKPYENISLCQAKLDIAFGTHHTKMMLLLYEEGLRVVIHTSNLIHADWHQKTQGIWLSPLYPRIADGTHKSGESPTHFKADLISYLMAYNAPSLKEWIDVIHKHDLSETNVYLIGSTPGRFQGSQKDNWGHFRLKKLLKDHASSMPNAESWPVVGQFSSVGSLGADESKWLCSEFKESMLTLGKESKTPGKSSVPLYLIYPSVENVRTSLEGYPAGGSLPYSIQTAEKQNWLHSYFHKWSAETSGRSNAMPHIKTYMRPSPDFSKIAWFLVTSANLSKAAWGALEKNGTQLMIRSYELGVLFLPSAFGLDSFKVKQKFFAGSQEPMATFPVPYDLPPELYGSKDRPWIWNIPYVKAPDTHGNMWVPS
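Signal: AlphaScreen proximity between streptavidin donor and anti-FITC acceptor beads on intact substrate. Reaction: Tdp1 1 nM, substrate 15 nM final, 5 min RT after 15 min compound preincubation.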
Gal4-VP16 FLuc: Gal4-VP16 reporter inhibition counter-screen; Drosophila S2 Gal4-VP16 UAS-luciferase, luminescence, 20 h; Potency, µM (series often up to 53.6 µM), for the others: at the highest dose activity, negative = inhibition, most hits filed as inhibitors; 310,000 tested, 3.5% active; AID 2546;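 note: Gal4-VP16 expression switched on by copper sulfate through the metallothionein promoter; nearly all actives have a fitted effect of over 50% in size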
RORg inh: ROR gamma (mouse) transcription inhibition; P51450; Drosophila S2 Gal4-RORgamma UAS-luciferase reporter, 20 h; Potency, µM (top dose mostly 53.6 µM), for the others: at the highest dose activity change, negative = inhibition, actives largely listed as inhibitors; 310,000 tested, 5.4% active; note: nearly all actives have a fitted effect of over 60% in size
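Stably transfected Drosophila Schneider cells are the test system, with ROR gamma fused to Gal4 and luciferase under UAS control; luminescence is read after 20 hr of 700 uM copper sulfate induction at ambient temperature.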
TDP1 cell noCPT: qHTS for Inhibitors of human tyrosyl-DNA phosphodiesterase 1 (TDP1): qHTS in cells in absence of CPT; Potency, µM (top dose mostly 46.2 µM), inactives show at the top dose activity change, negative = growth inhibition, most hits filed as inhibitors; DT40 Tdp1-/- hTDP1 cells, no CPT, ATP luminescence, 48 h; AID 686978, 2013; 420,000 tested, 15% active; note: nearly all actives have a fitted effect of over 55% in size
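Growth kinetics read by CellTiter-Glo luminescence after ≥48 hr at 37 °C. Cells: DT40 Tdp1-/- stably carrying human TDP1, 400 per well, compound exposure in the absence of CPT (DMSO vehicle).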
DT40 TDP1 CPT: growth inhibition of DT40 Tdp1-/-;hTDP1 cells with camptothecin (screen for TDP1 inhibitors). chicken DT40 Tdp1-/-;hTDP1 cells + 20 nM CPT, ATP luminescence, 48 h. Potency, µM (series often up to 46.2 µM), without a hit: at the top dose activity change, negative = growth inhibition, hits mostly inhibitors. 420,000 tested, 12% active. AID 686979; note: nearly all actives have a fitted effect of over 55% in size
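Chicken DT40 Tdp1-/- cells complemented with human TDP1, 400 cells/well, exposed to compounds plus 20 nM camptothecin for at least 48 h at 37 C; viability read as ATP content by CellTiter-Glo luminescence.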
Starred values were filed as active, the others as inactive; ? = inconclusive; . = not tested or not shown; [ ] = another dose, or the depositor's remark. Calls come from the whole dose curve; as a rule, active = well fitted curve in the direction sought with a large enough effect; inconclusive = small, poorly fitted or top-dose-only effect, or another doubt; inactive = no such curve, though single readings can be large; an effect the other way counts as inactive or inconclusive. % is set by controls: 0 for no effect and ±100 for the full control effect; potency is the fitted concentration of half-maximal effect.

SMILES | TDP1 inh | Gal4-VP16 FLuc | RORg inh | TDP1 cell noCPT | DT40 TDP1 CPT
COc1ccc(NC(C)C(=O)Nc2ccc(C(C)(C)C)cc2)cc1Cl (configuration not stated) | 7.8% | ? | ? | ? | 29.1µM*
C(=NOCc1ccccc1)c1ccccn1 | . | . | . | -1.3% | -6.5%
CCN(CC)CCNC(=O)CNC(=O)c1nn(-c2ccc(OC)cc2)c(=O)c2ccccc12 | . | 3.9% | 16.1% | 11.4% | -3.1%
COC(=O)NCc1ccc2c(c1)OCO2 | 0.0% | -1.9% | -5.1% | -5.7% | 36.1%
O=C(CCn1ccc2cc(S(=O)(=O)N3CCCC3)ccc21)NCc1cccc(Br)c1 | 2.8% | . | . | ? | 18.4µM*
Cc1ccc(CNC(=O)CCn2ccc3cc(S(=O)(=O)N4CCCC4)ccc32)cc1 | 4.9% | 18.1% | 13.0% | ? | ?
COc1ccc2c(c1OC)C(Cc1ccccc1)N1CCc3cc4c(cc3C1=C2)OCO4 (configuration not stated) | -5.2%[56.1 µM] | 14.1µM* | ? | 3.76µM* | 2.99µM*
Cc1cccc(N(C)C(=O)CCS(=O)(=O)c2cc3c(cc2Cl)NC(=O)CO3)c1 | . | -5.8% | -12.0% | -10.9% | -5.4%
COc1ccc(C2C=C(C)Nc3nc4ccccc4n32)cc1 (configuration not stated) | 1.2% | 6.5% | -38.6% | 18.4µM* | -3.6%
CCn1cc(CN(C)C(=O)CSc2nc(-c3ccco3)cc(C(F)(F)F)n2)c(C)n1 | . | . | . | 23.1µM* | ?
Fc1cc(Cl)ccc1NC1=NCCCCC1 | . | 5.1% | -0.4% | -3.2% | -12.3%
Cc1cc(C)c2cc(CN(CCO)C(c3nnnn3Cc3ccc(F)cc3)C(C)C)c(=O)[nH]c2c1 (configuration not stated) | 11.6% | -13.6% | 2.0% | . | .
COC(=O)c1sc2nc(CSc3ccc(Br)cc3)[nH]c(=O)c2c1C | 3.7% | -1.1% | 3.7% | 20.6µM* | ?
CC(OC(=O)CCOc1ccccc1)C(=O)NC1CC1 (configuration not stated) | . | . | . | -18.0% | ?
COc1ccccc1C1c2[nH]c3ccccc3c2CCN1Cc1cnc(C)s1 (configuration not stated) | 0.0% | -1.2% | -23.7% | 18.4µM* | ?
COc1ccc(CC(=O)Nc2nc3c(s2)CCCC3)cc1 | 4.7% | . | . | ? | ?
O=S(=O)(c1ccc(Br)s1)N1CCC2(CC1)OCCO2 | 3.8% | 2.7% | 25.8% | -21.4% | -10.9%
Cn1c(N)c(C(=O)COC(=O)CCCc2nc3ccccc3s2)c(=O)n(C)c1=O | 2.7% | ? | ? | ? | -2.5%
COc1cc(C(=O)O)ccc1Cl | 1.9% | -5.4% | -4.8% | 32.3% | 16.9%
CC(C(=O)OCC(=O)c1ccc([N+](=O)[O-])cc1)N1C(=O)C2C3CCC(C3)C2C1=O (configuration not stated) | -1.3% | 2.0% | ? | ? | 16.4µM*
CCCCCCCCCCC1=C(C)C(=O)C(OC)=C(OC)C1=O | 27.9% | -9.1% | -4.8% | ? | -8.9%[92.5 µM]
Cc1occc1C(=O)NNC(=O)c1nn(C)c(=O)c2ccccc12 | 3.8% | 5.9% | 8.7% | 3.3% | 0.5%
CCN(Cc1ccccc1)S(=O)(=O)c1ccc(F)c(C(=O)Nc2cc(C)ccc2OC)c1 | -5.2% | . | . | ? | 25.9µM*
Cc1cc(N2CCN(C)CC2)nc2ccc(NC(=O)Nc3ccccc3Br)cc12 | 6.3% | . | . | 14.6µM* | 20.6µM*
CC1CCCC(C)N1C(=O)c1cc(-c2ccc3c(c2)OCO3)on1 (configuration not stated) | -0.1% | -0.2% | 4.3% | 25.9µM* | ?
CCn1nc(C)cc1C(=O)N1CCCC(C(=O)c2ccc3ccccc3c2)C1 (configuration not stated) | . | 3.3% | ? | 7.31µM* | 11.6µM*
Cc1cccc(CS(=O)(=O)Cc2ccc(C(=O)NCc3ccccc3)o2)c1 | 1.7% | -4.5% | 10.8% | ? | ?
CSc1cnn(-c2ccccc2)c(=O)c1SC | -6.2% | -23.4% | -107.4% | -2.8% | 1.5%
